# Laboratory results reported in a collection of fitness landscapes (doi:10.1016/j.celrep.2020.107928).
# In all, about 81,000 sequences were measured (“one-hybrid fitness for binding parS DNA”: median about -0.17, highest 2% from about 0.51 on). For the sample, the highest values were picked, then their nearest neighbours and some sequences at random.
# B1: Caulobacter ParB omega fusion; a variant is named by its letters at X, in order, B8GW30 (parent)
# chain: MESVVVGEPGMSEGRRGLGRGLSALLGEVDAAPAQAPGEQLGGSREAPIEILQRNPDQPRRTFREEDLEDLSNSIREKGVLQPILVRPSPDTAGEYQIVAGERAWRAAQRAGLKTVPIMVRELDDLAVLEIGIIENVQRADLNVLEEALSYKVLMEKFERTQENIAQTIGKSXSHVANXMRLLXLPDEVQSYLVSGELTAXHARAIAAAADPVALAKQIIEGGLSVRETEALARKAPNLSAGKSKGGRPPRVKDTDTQALESDLSSVLGLDVSIDHRGSTGTLTITYATLEQLDDLCNRLTRGI
# Variants of: B1
# Test: one-hybrid fitness for binding parS DNA (scaled: cognate 1, non-cognate 0); higher = stronger binding
# Conditions: with parS DNA site
# Method in brief: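 Selection: bacterial one-hybrid in E. coli USO, HIS3 reporter with the site 19 bp from the promoter, 48 hours at 37°C on M9-minus-histidine plus 0.1 mM IPTG and 5 mM 3-AT. Libraries were Caulobacter ParB with four randomised specificity codons, sequenced on Illumina before and after selection. Fitness is the rescaled log change in variant-to-wild-type read ratio, anchored to the cognate and non-cognate sites.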
row,Variant,one-hybrid fitness for binding parS DNA
1,IKIT,≤ 0.2
2,LFDR,≤ 0.2
3,IRTA,≤ 0.2
4,MSDQ,≤ 0.2
5,EAWR,≤ 0.2
6,DRKV,≤ 0.2
7,LAGW,≤ 0.2
8,RPIL,≤ 0.2
9,QIFK,≤ 0.2
10,ANVG,≤ 0.2
11,RTHG,1.01
12,RTHN,0.45
13,RTHP,≤ 0.2
14,RTGH,≤ 0.2
15,RTRQ,≤ 0.2
16,RTLR,≤ 0.2
17,RTGG,0.997
18,RTGM,0.33
19,RTRN,0.396
20,RTRG,0.908
21,RTLG,1.02
22,RTLQ,≤ 0.2
23,DCRS,≤ 0.2
24,IAEG,≤ 0.2
25,SAYT,≤ 0.2

row,Variant,one-hybrid fitness for binding parS DNA
1,MHTF,≤ 0.2
2,PSYT,≤ 0.2
3,VTEN,≤ 0.2
4,NTYG,≤ 0.2
5,RTYG,1.02
6,RTYQ,≤ 0.2
7,HADL,≤ 0.2
8,RPPT,≤ 0.2
9,RIPN,≤ 0.2
10,RIIN,0.379
11,RIPT,0.549
12,RIIT,0.715
13,RIIK,≤ 0.2
14,RIPP,≤ 0.2
15,RCPT,0.604
16,REPT,≤ 0.2
17,YDNV,≤ 0.2
18,FNSY,≤ 0.2
19,TSTS,≤ 0.2
20,SATQ,≤ 0.2
21,RMWK,≤ 0.2
22,RLRL,≤ 0.2
23,KRHS,≤ 0.2
24,PLTH,≤ 0.2
25,RAHH,0.26

row,Variant,one-hybrid fitness for binding parS DNA
1,RAYR,≤ 0.2
2,RAQF,0.229
3,RACD,≤ 0.2
4,RACN,0.41
5,RACT,0.852
6,RAHT,0.928
7,RAYT,0.904
8,RAQT,0.894
9,RAQM,0.31
10,RAYM,0.324
11,RAHM,0.329
12,MLRS,≤ 0.2
13,GTET,≤ 0.2
14,SSAG,≤ 0.2
15,DLPN,≤ 0.2
16,DGPD,≤ 0.2
17,NYGR,≤ 0.2
18,SRPW,≤ 0.2
19,LATK,≤ 0.2
20,AQEG,≤ 0.2
21,QIWY,≤ 0.2
22,RASQ,≤ 0.2
23,RASY,0.459
24,RAGR,≤ 0.2
25,RARQ,≤ 0.2

row,Variant,one-hybrid fitness for binding parS DNA
1,RARF,0.28
2,RAGT,0.92
3,RART,0.836
4,RAGQ,≤ 0.2
5,RAND,0.215
6,RAST,0.911
7,RANN,0.434
8,RANT,0.907
9,PKYV,≤ 0.2
10,APEG,≤ 0.2
11,FICL,≤ 0.2
12,GDRF,≤ 0.2
13,VNRI,≤ 0.2
14,QPAD,≤ 0.2
15,QAKR,≤ 0.2
16,PSVL,≤ 0.2
17,PTYM,≤ 0.2
18,RALQ,≤ 0.2
19,RAWH,0.223
20,RADK,≤ 0.2
21,RALK,≤ 0.2
22,RADT,0.732
23,RAWT,0.809
24,RADR,≤ 0.2
25,RALT,0.888

row,Variant,one-hybrid fitness for binding parS DNA
1,RAWN,0.384
2,MCRN,≤ 0.2
3,QVLP,≤ 0.2
4,NHYR,≤ 0.2
5,EVTS,≤ 0.2
6,GHDR,≤ 0.2
7,HVTM,≤ 0.2
8,PTLD,≤ 0.2
9,TYDN,≤ 0.2
10,AAAL,≤ 0.2
11,LNIY,≤ 0.2
12,RMMD,≤ 0.2
13,RMML,≤ 0.2
14,RLMS,1.04
15,RIMH,0.264
16,RPMS,≤ 0.2
17,RLMD,≤ 0.2
18,RCMP,0.232
19,RIMP,≤ 0.2
20,RMMS,1.03
21,RIMS,1.04
22,RLMN,0.459
23,RCMS,1.01
24,THDG,≤ 0.2
25,EQQR,≤ 0.2

row,Variant,one-hybrid fitness for binding parS DNA
1,MVPW,≤ 0.2
2,ASII,≤ 0.2
3,PLHG,≤ 0.2
4,GYPH,≤ 0.2
5,CVTM,≤ 0.2
6,RKMN,0.372
7,RSMH,0.245
8,RSMN,0.402
9,RRMN,0.4
10,RKMS,0.876
11,RSMS,0.994
12,RHMH,≤ 0.2
13,RKMD,≤ 0.2
14,RRMS,0.704
15,RHMS,0.966
16,RHMD,≤ 0.2
17,RRMP,≤ 0.2
18,PLPS,≤ 0.2
19,QYNK,≤ 0.2
20,EHAS,≤ 0.2
21,VMVC,≤ 0.2
22,RHYV,≤ 0.2
23,SIFD,≤ 0.2
24,LPVS,≤ 0.2
25,RFMP,≤ 0.2

row,Variant,one-hybrid fitness for binding parS DNA
1,RTMS,0.981
2,RAMD,≤ 0.2
3,RTMD,≤ 0.2
4,RFMH,≤ 0.2
5,RAMH,≤ 0.2
6,RTMH,≤ 0.2
7,RFMS,0.983
8,RAMS,1.02
9,TRVI,≤ 0.2
10,NMKR,≤ 0.2
11,LWSA,≤ 0.2
12,HELA,≤ 0.2
13,TPTY,≤ 0.2
14,TLRR,≤ 0.2
15,DTKA,≤ 0.2
16,RTKA,0.808
17,NTVA,≤ 0.2
18,NTKA,≤ 0.2
19,RTVA,0.566
20,WIMN,≤ 0.2
21,RIYI,≤ 0.2
22,TADM,≤ 0.2
23,QLFQ,≤ 0.2
24,KDMG,≤ 0.2
25,RKAH,≤ 0.2

row,Variant,one-hybrid fitness for binding parS DNA
1,RKFK,≤ 0.2
2,RKAG,0.959
3,RKAN,0.343
4,RKFG,0.946
5,RKFQ,≤ 0.2
6,VRYQ,≤ 0.2
7,SMCS,≤ 0.2
8,TFRT,≤ 0.2
9,GREF,≤ 0.2
10,GPDK,≤ 0.2
11,TATR,≤ 0.2
12,RFFG,0.776
13,NFFG,≤ 0.2
14,DFAG,≤ 0.2
15,KFFG,≤ 0.2
16,NFAG,≤ 0.2
17,RFAG,0.941
18,SCLF,≤ 0.2
19,FALR,≤ 0.2
20,IHMV,≤ 0.2
